Data taken from PubChem BioAssay AID1159580 (chemical genetic matrix, 2015).
Several values for one entry are separate records, joined by “and”; a condition that tells them apart may be missing. Equal entries are not always repeated. Screen size: about 5,500 compounds; about 2,000 (36%) were called active. Inconclusive results (about 18%) are left out. No stated cut-off is given here; in the data, active means normalized growth mostly below about 0.91 (no sharp cut-off); inconclusive means no clear call, values can overlap the other calls; inactive means mostly above about 0.92. Some of the results follow.

Experiment: chemical genetic growth profiling, strain panel (AID 1159580);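 further: tested at 20 µM; growth read once vehicle control cultures reached saturation at 30 °C; 1 = growth at the plate median or of vehicle wells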
Conditions: S. cerevisiae deletion strains, growth OD

Measured: normalized growth

Cc1cccc(CN2CCN(C(c3ccccc3)c3ccc(Cl)cc3)CC2)c1 (stereo not drawn)
0.203 (active) and 0.96 (inactive): locus YJL095W, strain BCK1, stronger effect = lower value
active: locus YAL021C, strain ccr4, stronger effect = lower value 0.543 | locus YAL026C, strain drs2, stronger effect = lower value 0.59 | locus YAL030W, strain snc1, stronger effect = lower value 0.861 | locus YBL061C, strain skt5, stronger effect = lower value 0.771 | locus YBR009C, strain hhf1, stronger effect = lower value 0.58 | locus YBR021W, strain FUR4, stronger effect = lower value 0.645 | locus YBR023C, strain chs3, stronger effect = lower value 0.701 | locus YBR171W, strain sec66, stronger effect = lower value 0.879 | locus YBR231C, strain swc5, stronger effect = lower value 0.636 | locus YBR279W, strain paf1, stronger effect = lower value 0.777 | locus YCL011C, strain gbp2, stronger effect = lower value 0.633 | locus YCL016C, strain dcc1, stronger effect = lower value 0.723 | locus YCL061C, strain MRC1, stronger effect = lower value 0.902 | locus YCL069W, strain vba3, stronger effect = lower value 0.848 | locus YDL035C, strain GPR1, stronger effect = lower value 0.815 | locus YDL040C, strain nat1, stronger effect = lower value 0.922 | locus YDL074C, strain BRE1, stronger effect = lower value 0.498 | locus YDL101C, strain DUN1, stronger effect = lower value 0.887 | locus YDL134C, strain PPH21, stronger effect = lower value 0.806 | locus YDL192W, strain arf1, stronger effect = lower value 0.772 | locus YDR069C, strain doa4, stronger effect = lower value 0.787 | locus YDR162C, strain NBP2, stronger effect = lower value 0.737 | locus YDR195W, strain ref2 1.52 [resistant] | locus YDR297W, strain sur2, stronger effect = lower value 0.885 | locus YDR318W, strain mcm21, stronger effect = lower value 0.828 | locus YDR388W, stronger effect = lower value 0.648 | locus YDR502C, strain sam2, stronger effect = lower value 0.85 | locus YEL003W, strain gim4, stronger effect = lower value 0.793 | locus YEL037C, strain rad23, stronger effect = lower value 0.856 | locus YER015W, strain faa2, stronger effect = lower value 0.561 | locus YER016W, strain bim1, stronger effect = lower value 0.906 | locus YER155C, strain BEM2 (second series), stronger effect = lower value 0.759 | locus YER155C, strain BEM2, stronger effect = lower value 0.862 | locus YFR010W, strain ubp6, stronger effect = lower value 0.699 | locus YGL086W, strain mad1, stronger effect = lower value 0.832 | locus YGL248W, strain PDE1, stronger effect = lower value 0.769 | locus YGL253W, strain hxk2, stronger effect = lower value 0.77 | locus YGR135W, strain pre9, stronger effect = lower value 0.758 | locus YGR252W, strain gcn5, stronger effect = lower value 0.471 | locus YHR013C, strain ard1, stronger effect = lower value 0.54 | locus YHR027C, strain rpn1, stronger effect = lower value 0.68 | locus YHR129C, strain ARP1, stronger effect = lower value 0.842 | locus YHR142W, strain chs7, stronger effect = lower value 0.734 | locus YHR200W, strain rpn10, stronger effect = lower value 0.904 | locus YIL066C, strain RNR3, stronger effect = lower value 0.821 | locus YJL092W, strain hpr5, stronger effect = lower value 0.817 | locus YJL095W, strain BCK1 (second series), stronger effect = lower value 0.332 | locus YJL129C, strain trk1, stronger effect = lower value 0.61 | locus YJL164C, strain tpk1, stronger effect = lower value 0.622 | locus YJL166W, strain qcr8, stronger effect = lower value 0.735 | locus YJL187C, strain SWE1 (second series), stronger effect = lower value 0.731 | locus YJL187C, strain SWE1, stronger effect = lower value 0.878
0.393 (active) and 0.952 (inactive): locus YHR030C, strain SLT2, stronger effect = lower value
inactive: locus YBR229C, strain ROT2, stronger effect = lower value 0.979 | locus YCL029C, strain bik1, stronger effect = lower value 0.961 | locus YCR088W, strain abp1, stronger effect = lower value 0.951 | locus YDL005C, strain med2, stronger effect = lower value 0.999 | locus YDL185W, strain tfp1, stronger effect = lower value 0.99 | locus YDR001C, strain nth1, stronger effect = lower value 0.978 | locus YDR101C, strain arx1, stronger effect = lower value 0.935 | locus YDR137W, strain rgp1, stronger effect = lower value 1.05 | locus YDR159W, strain sac3, stronger effect = lower value 0.925 | locus YDR334W, strain swr1, stronger effect = lower value 0.903 | locus YDR335W, strain msn5, stronger effect = lower value 0.976 | locus YDR392W, strain spt3, stronger effect = lower value 0.875 | locus YEL061C, strain CIN8 (second series), stronger effect = lower value 0.978 | locus YEL061C, strain CIN8, stronger effect = lower value 0.968 | locus YER110C, stronger effect = lower value 0.99 | locus YER111C, strain swi4, stronger effect = lower value 0.96 | locus YER167W, strain BCK2, stronger effect = lower value 0.971 | locus YGL078C, strain dbp3, stronger effect = lower value 0.987 | locus YGL167C, strain pmr1, stronger effect = lower value 0.983 | locus YGL173C, strain kem1, stronger effect = lower value 0.94 | locus YGL227W, strain vid30, stronger effect = lower value 0.963 | locus YGL240W, strain doc1, stronger effect = lower value 0.951 | locus YHR079C, strain IRE1 (second series), stronger effect = lower value 0.942 | locus YHR079C, strain IRE1, stronger effect = lower value 0.934 | locus YHR094C, strain hxt1, stronger effect = lower value 0.986 | locus YIL073C, strain SPO22, stronger effect = lower value 0.951 | locus YIL125W, strain kgd1, stronger effect = lower value 0.993 | locus YIR030C, strain dcg1, stronger effect = lower value 0.979 | locus YJL115W, strain asf1, stronger effect = lower value 0.927 | locus YJL134W, strain LCB3, stronger effect = lower value 0.989 | locus YJL154C, strain vps35, stronger effect = lower value 0.995 | locus YJL168C, strain set2, stronger effect = lower value 0.987 | locus YJR043C, strain POL32, stronger effect = lower value 0.903 | locus YJR066W, strain TOR1, stronger effect = lower value 0.926
